Unmarked numbers belong to inactive results. Inconclusive results are not listed. Active and inactive are the calls of the source. Unless noted, the call rests on the fitted dose curve; in most records, active means well fitted curve in the direction sought with a large enough effect in the repeat runs; inconclusive means weak or mixed curves; inactive means no such curve, though single readings can be large; an effect the other way counts as inactive or inconclusive.

The nature of test [1]: qHTS assay for small molecules that induce genotoxicity in human embryonic kidney cells expressing luciferase-tagged ATAD5 (AID 651632). Further: nearly all actives have a fitted effect of over 15% in size. Put shortly: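 A rise in luciferase signal from ATAD5-tagged HEK293T cells marks genetic stress. Cells were exposed to compounds for 16 hr at 37C, 5% CO2, then luciferase was quantified after a 30 min room-temperature incubation with Amplite.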
(In general: qHTS replaces the single test concentration by a dilution series.)

Test [2] can be described thus: qHTS assay for small molecule agonists of the p53 signaling pathway - cell viability (AID 651633; calls by dose curve;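 further: p53RE-bla HCT reporter cells with a stable beta-lactamase p53 reporter; series mostly up to about 83 µM; nearly all actives have a fitted effect of over 30% in size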). The gist of the method: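 p53RE-bla cells, seeded at 4,000 per well and rested 5 h at 37 C/5% CO2, received compounds in DMSO for 16 h at 37 C. CellTiter-Glo was then added, and luminescence was read after 30 min at room temperature to gauge cytotoxicity.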
Test [3] in a line: qHTS assay for small molecules that induce genotoxicity in human embryonic kidney cells expressing luciferase-tagged ATAD5 - cell viability (AID 651634; calls by dose curve; further: nearly all actives have a fitted effect of over 25% in size). The gist of the method:
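Cytotoxicity counter-readout: after 15.5 hr compound treatment at 37C, live-cell protease activity in ATAD5-luciferase HEK293T cells measured by CellTiter-Fluor fluorescence, 30 min development at 37C.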

A short description of test [4]: qHTS assay to test for compound auto fluorescence at 590 nm (red) in HepG2 cells (AID 720674). The gist of the method:
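Compound auto-fluorescence is scored relative to Rose Bengal sodium, measured at 540/590 nm in live HepG2 cultures after 1 hr compound contact (37 C, 5% CO2).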

The nature of test [5]: qHTS assay to test for compound auto fluorescence at 535 nm (green) in HepG2 cells (AID 720675).
Test [6] is described as follows: qHTS assay to test for compound auto fluorescence at 460 nm (blue) in HEK293 cells (AID 720678). Put shortly: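 Blue-channel (Ex/Em 405/460 nm) intensity measured in HEK293 cultures after overnight compound exposure at 37C; signal expressed relative to triamterene. Cells plated 2,000 per well in 10% dialyzed FBS medium and allowed 4-5 hr to attach.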
Test [7] is described as follows: qHTS assay to test for compound auto fluorescence at 590 nm (red) in HEK293 cells (AID 720679). The gist of the method: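 Red-channel autofluorescence (Ex/Em 540/590 nm; Rose Bengal sodium reference) was measured after overnight 37C, 5% CO2 exposure of attached HEK293 cells, 2,000 per well in medium with 10% dialyzed FBS.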
Test [8] in a line: qHTS assay to test for compound auto fluorescence at 535 nm (green) in HEK293 cells (AID 720680).
Test [9] can be described thus: qHTS assay to test for compound auto fluorescence at 460 nm (blue) in HEK293 cell free culture (AID 720681). Put shortly: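 Test compounds were pinned into cell-free culture medium (DMEM with 10% FBS) and fluorescence was read directly at Ex/Em 405/460 nm. Signals were expressed as fluorescence equivalents of triamterene, with DMSO vehicle as control.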
The nature of test [10]: qHTS assay to test for compound auto fluorescence at 535 nm (green) in HEK293 cell free culture (AID 720682). The gist of the method: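 Green-channel intensity (Ex/Em 485/535 nm) was recorded from compound-treated wells containing only DMEM with 10% FBS. Fluorescein provided the equivalency standard.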
Test [11] is described as follows: qHTS assay to test for compound auto fluorescence at 590 nm (red) in HEK293 cell free culture (AID 720683). Put shortly:
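Tox21 10K library compounds were pinned into cell-free DMEM with 10% FBS and fluorescence was read at excitation 540 nm. Activity is expressed as Rose Bengal sodium equivalency.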

The nature of test [12]: qHTS assay to test for compound auto fluorescence at 590 nm (red) in HepG2 cell free culture (AID 720684). The gist of the method: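 Readout: intrinsic compound fluorescence at 590 nm emission after 540 nm excitation, scaled to Rose Bengal sodium. Matrix was cell-free MEM with 10% FBS; DMSO vehicle wells served as control.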
Test [13] is described as follows: qHTS assay to test for compound auto fluorescence at 460 nm (blue) in HepG2 cell free culture (AID 720685). The gist of the method: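 Cell-free plates of MEM plus 10% FBS received 23 nL compound or DMSO vehicle; blue-channel (405/460 nm) intensity scored against triamterene as reference fluorophore.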
Test [14] can be described thus: qHTS assay to test for compound auto fluorescence at 535 nm (green) in HepG2 cell free culture (AID 720686).
Test [15] in a line: qHTS assay to test for compound auto fluorescence at 460 nm (blue) in HepG2 cells (AID 720687). The gist of the method: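 Cells (2,000/well in MEM with 10% FBS) attached overnight at 37 C, then were exposed to compound or DMSO for 1 hr at 37 C, 5% CO2. Fluorescence read at Ex/Em 405/460 nm, expressed as triamterene-equivalent signal.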
The target in test [16] is Glucocorticoid receptor (Homo sapiens) (UniProt P04150). Kind of test: qHTS assay to identify small molecule agonists of the glucocorticoid receptor (GR) signaling pathway (AID 720691; active means well fitted activation curve with a large enough effect in the signal ratio in the repeat runs, not every such curve was filed as active; the % refers to the signal ratio). Put shortly:
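Agonist-mode qHTS in HeLa cells stably expressing a glucocorticoid-response-element beta-lactamase reporter. Fluorescence intensity read with FRET substrate (2 h, room temperature) after 18 h compound treatment at 37 C.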

A short description of test [17]: qHTS assay for small molecule disruptors of the mitochondrial membrane potential - cell viability (AID 720634; calls by dose curve;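 further: human HepG2 liver cancer cells; series mostly up to about 83 µM; nearly all actives have a fitted effect of over 20% in size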). The gist of the method:
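Cytotoxicity was quantified from ATP content by CellTiter-Glo luminescence in the same wells as the MMP dye read-out. HepG2 (2,000 cells/well) were plated overnight and exposed to compounds for 1 hr at 37 C.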

Test [18] addresses Glucocorticoid receptor (Homo sapiens) (UniProt P04150). Kind of test: qHTS assay to identify small molecule antagonists of the glucocorticoid receptor (GR) signaling pathway (AID 720692; active means well fitted inhibition curve with a large enough effect in the signal ratio in the repeat runs, not every such curve was filed as active; the % refers to the signal ratio). Put shortly:
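Inhibition of dexamethasone-driven (5 nM final) beta-lactamase expression was measured in GRE-reporter HeLa cells over 18 h at 37C. Fluorescence was read after 2 h with the B/G FRET substrate at room temperature.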

A short description of test [19]: qHTS assay for small molecule disruptors of the mitochondrial membrane potential (AID 720635). Further: potency means the concentration at half of the fitted maximal effect. Put shortly: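 HepG2 cells (2,000/well) attached overnight at 37C, then took compound for 1 hr at 37C, 5% CO2. Mito-MPS dye was added for 30 min; fluorescence was read at 490/535 nm (monomers) and 540/590 nm (aggregates).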

Sequence of Glucocorticoid receptor (Homo sapiens) (P04150 whole entry, looked up): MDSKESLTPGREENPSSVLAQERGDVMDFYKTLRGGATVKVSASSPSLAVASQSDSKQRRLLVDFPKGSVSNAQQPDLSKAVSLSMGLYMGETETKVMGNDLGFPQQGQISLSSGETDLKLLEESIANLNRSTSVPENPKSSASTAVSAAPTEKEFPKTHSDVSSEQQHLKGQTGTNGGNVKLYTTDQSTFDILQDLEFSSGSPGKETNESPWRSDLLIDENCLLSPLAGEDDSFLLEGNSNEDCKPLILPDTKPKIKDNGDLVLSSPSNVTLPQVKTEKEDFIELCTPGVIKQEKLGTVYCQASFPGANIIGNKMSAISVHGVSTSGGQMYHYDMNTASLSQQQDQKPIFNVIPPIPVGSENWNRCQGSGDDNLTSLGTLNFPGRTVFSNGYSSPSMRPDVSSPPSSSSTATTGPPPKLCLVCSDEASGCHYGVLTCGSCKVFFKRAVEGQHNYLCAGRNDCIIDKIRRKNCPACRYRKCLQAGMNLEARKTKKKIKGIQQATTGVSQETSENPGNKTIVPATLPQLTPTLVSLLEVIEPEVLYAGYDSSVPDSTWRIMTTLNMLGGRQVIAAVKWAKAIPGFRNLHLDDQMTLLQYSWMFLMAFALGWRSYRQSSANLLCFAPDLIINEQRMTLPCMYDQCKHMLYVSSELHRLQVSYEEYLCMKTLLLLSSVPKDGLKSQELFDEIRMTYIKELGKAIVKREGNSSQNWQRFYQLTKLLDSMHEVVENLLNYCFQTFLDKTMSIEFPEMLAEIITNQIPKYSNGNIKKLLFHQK

Turning to `Nc1ccn([C@@H]2O[C@H](CO)[C@@H](O)C2O)c(=O)n1` (stereo partly drawn), the Potency result in [1], in test [2], in [3] and in test [16] was “inactive” throughout. In addition, the outcome in test [4], in test [5], in test [6], in test [7], in test [8] and in test [9] was inactive. Moreover, the compound was called inactive in [10], in [11], in [12], in test [13], in [14] and in test [15].
Turning to `CC(C)c1ccc2ncccc2c1`, the Potency result in test [1] and in [3] was “inactive” throughout. In addition, the result in [17], in test [4], in [5], in [6], in [8] and in test [9] was inactive. For the same compound, the compound was called inactive in test [10], in [11], in test [12], in [13], in test [14] and in test [15].
`CCN(Cc1ccccc1)c1ccccc1`: the Potency result in test [1], in test [2] and in [3] was “inactive” in each case. The call in [17], in test [4], in test [5], in test [6], in test [8] and in test [9] was inactive. Further, the result in test [10], in test [11], in [12], in [13], in test [14] and in [15] was inactive.
`CC(C)(C)c1ccc(-c2ccc(C(C)(C)C)cc2)cc1`: the Potency entry in test [1], in test [2], in [3], in [16] and in [18] was “inactive” each time. Further, the call in [4], in test [5], in test [6], in test [7], in test [8] and in [9] was inactive. Further, the result in test [10], in test [11], in test [12], in [13], in test [14] and in test [15] was inactive.
For the compound `O=C(O)CNC(=O)c1ccccc1`, the Potency entry in test [1], in [2], in test [3], in test [19] and in test [16] was “inactive” throughout. Further, the outcome in [4], in test [5], in [6], in [7], in [8] and in [9] was inactive. The outcome in test [10], in [11], in test [12], in test [13], in test [14] and in test [15] was inactive.
On to `NS(=O)(=O)Cc1noc2ccccc12`, for which the Potency entry in test [1], in [2] and in test [3] was “inactive” in each case. The outcome in test [4], in test [5], in [6], in test [7], in test [8] and in test [9] was inactive. Besides, the compound was classed as inactive in test [10], in test [11], in test [12], in test [13], in [14] and in [15].
`O=C1c2ccccc2C(=O)c2cc(O)ccc21`: the Potency entry in [2] and in test [3] was “inactive” in each case. Further, the Potency in [19] was 1940 nM (active). For the same compound, the compound was called inactive in test [4], in test [5], in test [6], in test [7], in [8] and in test [9]. Moreover, the compound was classed as inactive in test [10], in [11], in test [13], in test [14] and in test [15].
